Experimental data reported in ChEMBL document CHEMBL4513216, “Probing the Open Global Health Chemical Diversity Library for Multistage-Active Starting Points for Next-Generation Antimalarials” (ACS Infect Dis, 2020).
Hit rate of the full screen: of about 69,000 compounds, about 8,600 (12%) showed an effect of 50% or more. The list comes from a sample in which strong results are over-represented; it also holds similar structures and randomly drawn compounds.

These compounds were tested on Plasmodium berghei (assay: Screen against P. berghei liver stage (PbLuc), transformed with Luciferase, at 10uM). Settings: tested at 10 uM.
Assay type: functional, HepG2

Structure (SMILES) | INHIBITION
COc1cccc(CN2CCN(c3ccc4nncn4n3)C(C)C2)c1 (centres undefined) | 83%
Cc1ccccc1CC1(C(=O)O)CCCN(c2ncnc3[nH]ccc23)C1 (centres undefined) | 25.5%
O=C1CCCN1Cc1ncn2c1CN(C(=O)NC1CCCC1)CCC2 | -56.2%
Cc1csc(C(C)(C)NCc2ncc(-c3ccc(F)cc3)o2)n1 | -46.4%
CCN1C[C@H]2CCN(C(=O)Cc3cccc(OC)c3)CC[C@H]2S1(=O)=O | 52.4%
COCCN1CCC(C(=O)N(C)Cc2cccc(Cl)c2)C1 (centres undefined) | 13.9%
CS(=O)(=O)N[C@H]1COC[C@@H]2CN(Cc3ccco3)C[C@@H]21 | -19.1%
N#Cc1c(F)cccc1Nc1cnn(CC(O)CN2CCOCC2)c1 (centres undefined) | 44.9%
O=S(=O)(c1ccccc1)N1CCOC(Cn2ccnc2)C1 (centres undefined) | -12.3%
COc1ccc(CNC(=O)c2nc3c(s2)CCN(C(C)=O)CC3)cc1 | 34.6%
COCC(NC(=O)c1cc(C)n(C)n1)c1cccc(C(F)(F)F)c1 (centres undefined) | -0.532%
CC(OCC1CC1)C(=O)Nc1cccc(C(=O)Nc2ccncc2)c1 (centres undefined) | 82.4%
COc1ccccc1N1CCC(CNCc2cccc(OC)c2OC)C1 (centres undefined) | 59.4%
CC(C)N(C)C(=O)c1ccc(CNc2ncc(C#N)cc2Cl)cc1 | 44.5%
CCN(CC)C(=O)CSc1nc2cc(C)nc-2c(O)n1CC | 42.4%
CCCc1ncc(C(=O)N2CCOc3ncccc32)s1 | 63.8%
CCOc1ccc(C(=O)Nc2c(C)nc3ccc(Cl)cn3c2=O)cc1 | 51.6%
C[C@]1(O)CN(Cc2cccc(C(=O)O)c2)CC[C@@H]1Oc1cccc(F)c1 | 17.4%
CC(=O)N1CCN(C(=O)CCNc2snc(Cl)c2C#N)CC1 | -27%
COC(=O)C(c1cc(F)ccc1F)N(C)C(=O)c1ccccn1 (centres undefined) | 36.1%
CC(C)COCCNC(=O)NC1CCCN(c2cnn(C)c2)C1 (centres undefined) | -49.3%
O=C([C@@H]1CC[C@@H]2[C@@H](CCN2Cc2cccs2)O1)N1CCCCO1 | -75.3%
CC(=O)NCc1noc2c1CN(CCN1CCCC1)CC2 | 39.3%
O=C(Nc1ccccc1F)C1CSCN1C(=O)CCc1ccco1 (centres undefined) | -39.2%
Cc1ccc(CNS(=O)(=O)CCCC#N)cc1F | 58.1%
Cc1cc(N2CCN(Cc3ccnn3C)CC2)cc(C2CCCN2)n1 (centres undefined) | 37.45%
CC(C)CS(=O)(=O)N1CCC2(CN(c3ccsc3)C(=O)CN2C)C1 (centres undefined) | 23.6%
O=C(c1cccnc1)N1CCCC1c1nc(O)cc(-c2ccccn2)n1 (centres undefined) | 36.7%
Cc1ccc(C(C(=O)NCc2cc(C)[nH]n2)N(C)C)cc1 (centres undefined) | 31.4%
